Here are results for 36 compounds from PubChem BioAssay AID488969 (Vanderbilt High Throughput Screening Facility, 2010).

Each structure is given as a SMILES string. Over roughly 110,000 compounds, “z-score” has its median near -0.1; the highest 2% begin near 2. Only a selection was taken, and the highest values are over-represented in it overall. Activity calls are given as the source filed them.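 How the source made its calls: active means z-score in the third read window above 3 or below -3; inactive means the rest.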

Sequence of Metabotropic glutamate receptor 8 (Rattus norvegicus) (P70579 whole entry, looked up): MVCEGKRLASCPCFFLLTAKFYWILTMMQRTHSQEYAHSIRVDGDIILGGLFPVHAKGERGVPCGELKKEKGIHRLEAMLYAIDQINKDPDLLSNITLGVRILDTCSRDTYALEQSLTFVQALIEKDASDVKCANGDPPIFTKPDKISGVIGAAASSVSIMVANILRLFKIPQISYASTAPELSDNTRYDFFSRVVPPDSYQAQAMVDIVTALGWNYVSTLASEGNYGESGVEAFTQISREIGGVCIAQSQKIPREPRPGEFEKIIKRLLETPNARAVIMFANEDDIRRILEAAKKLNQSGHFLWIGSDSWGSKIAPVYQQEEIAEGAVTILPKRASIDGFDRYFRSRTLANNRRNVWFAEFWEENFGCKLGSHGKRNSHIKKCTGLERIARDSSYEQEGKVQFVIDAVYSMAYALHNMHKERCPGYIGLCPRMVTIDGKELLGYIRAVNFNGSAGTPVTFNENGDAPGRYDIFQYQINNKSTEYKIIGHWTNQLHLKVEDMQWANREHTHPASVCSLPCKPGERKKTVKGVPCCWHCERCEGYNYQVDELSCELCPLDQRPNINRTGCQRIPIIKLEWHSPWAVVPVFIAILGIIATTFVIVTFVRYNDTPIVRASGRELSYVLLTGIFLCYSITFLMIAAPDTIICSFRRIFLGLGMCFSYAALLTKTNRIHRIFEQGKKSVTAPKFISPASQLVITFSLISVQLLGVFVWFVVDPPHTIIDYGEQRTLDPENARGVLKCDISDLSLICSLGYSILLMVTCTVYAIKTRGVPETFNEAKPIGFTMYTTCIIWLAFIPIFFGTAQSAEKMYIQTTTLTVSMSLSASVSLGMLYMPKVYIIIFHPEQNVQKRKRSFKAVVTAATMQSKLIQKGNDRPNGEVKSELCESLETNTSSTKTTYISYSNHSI

This assay addresses Metabotropic glutamate receptor 8 (Rattus norvegicus) (UniProt P70579). The assay can be described thus: rat mGluR8 modulators via GIRK flux, primary screen, cell-based, thallium flux, HTS (AID 488969). As to conditions: HEK293 rat mGluR8, GIRK (G protein-gated inwardly rectifying potassium channel) thallium flux, FluoZin2; at 10 µM; stronger effect = higher value; submaximal glutamate (EC20) added with thallium.
For `C=CCn1c(Oc2cc(C)ccc2C)nc2c1c(=O)n(C)c(=O)n2C`, the z-score is 0.128.

As to `CN(C(=S)Nc1ccc(Oc2ccccc2)cc1)C1CCCCC1`, the z-score came to 0.0776.

`CN1CCN(CCCNC(=O)c2ccc3c(c2)N(Cc2ccccc2)CCS3)CC1` returned a z-score of 0.775.

Turning to `Cc1cnc(NC(=O)CSc2nc3ccccc3c(=O)[nH]2)s1`, the z-score was 2.14.

In the case of `O=C(CCSCCc1ccccn1)Nc1ccc(Br)cc1F`, the z-score is -0.191.

The compound `COc1ccc(C(=O)NC(=S)N2CCCCC2)cc1[N+](=O)[O-]` had a z-score of 1.25.

In the case of `CCCc1cc(C(=O)Nc2sc3c(c2C#N)CCC3)no1`, the z-score was determined as 2.21.

Compound `O=C(NNC(=O)c1ccc2c(c1)OCO2)NC12CC3CC(CC(C3)C1)C2` had a z-score of -0.287.

Consider `N/C(Cc1cccs1)=N\OC(=O)COc1ccccc1Cl`, for which the z-score was -2.93.

Consider `c1ccc(Cc2nnc(-c3ccccc3)o2)cc1`, for which the z-score is 10.4 (active).

On to `CC1CCN(Cc2nnnn2-c2cccc([N+](=O)[O-])c2)CC1`, for which the z-score was -0.243.

`CCOC(=O)c1cc(NC(=O)c2ccoc2C)cc(C(=O)OCC)c1` came in with a z-score of -2.39.

Compound `O=c1cc(CN2CCN(CCO)CC2)c2cc3c(cc2o1)CCC3` registered a z-score of 0.804.

Consider `COc1ccc(N/N=C(/C(N)=O)C2=NC(C)(C)Cc3ccccc32)cc1`, for which the z-score came to -0.381.

In turn, `COc1ccc(N2C(=O)/C(=C/c3cccs3)NC2=S)cc1` registered a z-score of 1.07.

Take `COC(=O)c1ccc(CSc2nnc(Nc3cccc(OC)c3)s2)o1`: the z-score was 0.67.

As for `CCOC(=O)c1ccc(NC(=S)NC(=O)COc2ccccc2)cc1`, the z-score was 3.05 (active).

Regarding `Cc1ccccc1OCC(=O)NC(=S)Nc1ccc2c3c(cccc13)CC2`, the z-score came to 0.22.

`O=C1Nc2ccccc2/C1=C\c1cccn1-c1ccc(OC(F)(F)F)cc1`: the z-score was found to be 2.45.

For the compound `CCC(=O)NC(=S)NNC(=O)c1ccc(OC)cc1`, the z-score is -0.0696.

`COc1cccc(C2=NOC(C(=O)Nc3cccc(C(C)=O)c3)C2)c1OC` (stereo unspecified) returned a z-score of 0.301.

`Cc1ccc2nsnc2c1NC(=O)c1ccc2c(c1)OCCO2`: the z-score was -0.679.

Regarding `Fc1ccccc1CNCCC(Cc1ccccc1)c1ccc2c(c1)OCO2` (stereo unspecified), the z-score is 0.733.

Compound `Fc1ccc(C2NC(=S)NC3=C2N2CCC3CC2)cc1` (stereo unspecified) gave a z-score of -0.0689.

Turning to `COc1ccc(NC(=S)N/N=C2/CCCc3c(C)cc(C)cc32)cc1`, the z-score was 0.0188.

As for `CCOC(=O)C1=C(CC)OC(N)=C(C#N)C1c1cccs1` (stereo unspecified), the z-score amounted to -0.237.

On to `C/C(=N\NC(=S)NCCc1ccccc1)c1ccc(Cl)cc1`, for which the z-score is 1.16.

On to `Cc1cccc(CSc2cccc3cccnc23)c1`, for which the z-score is 8.5 (active).

With `Cc1ccc(-c2nc3ncccn3c2NC(=O)C2CC2)cc1`, the z-score is 0.268.

`N#CC1=C(N)Oc2cc(O)c(C=Nc3ccccc3)cc2C1c1ccccc1` (stereo unspecified) displayed a z-score of -0.423.

`CCOc1ccc(OCC(=O)Nc2ccc(OC)cc2)cc1` yielded a z-score of -0.476.

The compound `Cc1ccc(Nc2cc(-n3cccn3)ncn2)c(C)c1` yielded a z-score of -0.35.

In the case of `Nc1nonc1C(=O)NCCNCc1ccccc1OCc1ccccc1F`, the z-score worked out at 1.61.

Compound `Cn1ccnc1SCC(=O)Nc1ccc(Oc2ccccc2)cc1` registered a z-score of 2.29.

Consider `Nn1c(SCC(=O)N2CCN(S(=O)(=O)c3ccc(Cl)cc3)CC2)nnc1-c1cccs1`, for which the z-score came out at -0.22.

As for `C=CCNC(=O)C1CC(=O)N(c2ccc(OCC(=O)Nc3ccccc3)cc2)C1` (stereo unspecified), the z-score was 4.85 (active).
